Reference: PubChem BioAssay
For part of these data: Results with a measured potency or affinity are listed apart. The source made the active and inactive calls.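 The calls were made as follows, unless noted: active = dose curve with midpoint inside tested range, moderate steepness, plateau gap beyond fit error, low compound glow and bead-link interference; inactive = the rest.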

Legend:
[1] = biological target: Cell division control protein 42 homolog (Homo sapiens) (UniProt P60953); assay: activated mutant Cdc42 GTP-binding inhibitors, dose response, biochemical, multiplex bead flow cytometry, Bodipy-FL-GTP (AID 1333;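 active = fitted half-maximal concentration within the tested dose range, moderate curve steepness, a statistically real signal drop, and little compound fluorescence or tag-binding interference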)
Sequence of Cell division control protein 42 homolog (Homo sapiens) (P60953 whole entry, looked up): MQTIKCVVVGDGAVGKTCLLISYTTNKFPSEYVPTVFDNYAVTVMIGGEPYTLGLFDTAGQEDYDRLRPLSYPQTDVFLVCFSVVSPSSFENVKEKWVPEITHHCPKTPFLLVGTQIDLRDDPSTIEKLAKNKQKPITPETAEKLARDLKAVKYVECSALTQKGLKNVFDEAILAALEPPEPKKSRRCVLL

[2] = biological target: Cell division control protein 42 homolog (Homo sapiens) (UniProt P60953); assay: wildtype Cdc42 GTP-binding inhibitors, dose response, biochemical, multiplex bead flow cytometry, Bodipy-FL-GTP (AID 1334;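 active = fitted half-maximal concentration within the tested range, moderate curve steepness, significant signal drop, and little compound fluorescence or bead-linkage interference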); details: bead-based flow cytometry, Bodipy-FL-GTP binding to GST-Cdc42; at 100 µM (top of the series) unless noted
[3] = biological target: GTPase HRas (Homo sapiens) (UniProt P01112); assay: inhibitors of GTP binding to wildtype Ras, dose response, biochemical, multiplex bead flow cytometry (AID 1335;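 active = fitted half-maximal concentration within 10 nM to 100 µM, steepness 0.5 to 2, significant signal drop, low assay interference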); details: bead-based flow cytometry, Bodipy-GTP binding to GST-Ras; at 100 µM (top of the series) unless noted
Sequence of GTPase HRas (Homo sapiens) (P01112 whole entry, looked up): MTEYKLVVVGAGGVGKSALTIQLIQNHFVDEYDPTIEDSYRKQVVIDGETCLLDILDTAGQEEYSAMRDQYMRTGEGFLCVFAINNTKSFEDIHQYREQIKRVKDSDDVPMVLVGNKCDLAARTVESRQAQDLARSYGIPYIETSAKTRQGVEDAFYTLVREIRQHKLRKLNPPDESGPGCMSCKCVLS

[4] = tested on: Ras-related protein Rab-7a (dog), GTP binding; assay: Rab7 GTP binding inhibitors, potency, dose response, biochemical, wildtype, multiplex bead flow cytometry (AID 1336; call rule not given here)
[5] = biological target: Ras-related C3 botulinum toxin substrate 1 (Homo sapiens) (UniProt P63000); assay: wildtype Rac1 GTP binding inhibitors, dose response, biochemical, multiplex bead flow cytometry (AID 1340); details: GST-Rac1 beads, Bodipy-FL-GTP binding; at 100 µM (top of the series) unless noted
[6] = biological target: GTPase HRas (Homo sapiens) (UniProt P01112); assay: activated Ras mutant GTP binding inhibitors, dose response, biochemical, multiplex bead flow cytometry (AID 1341;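 active = dose-response curve with midpoint inside the tested range, moderate steepness, significant amplitude and little compound fluorescence or bead-attachment interference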;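 also: GST-tagged constitutively activated Ras mutant immobilized on beads and multiplexed with other GTPases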)

SMILES	outcome [1]	fluorescence, percent of control (lower = inhibition) [2] [%]	GTP binding, percent of control [3] [%]	outcome [4]	GTP binding signal, raw median fluorescence (lower = inhibition) (MCF (arbitrary fluorescence units)) [5]	outcome [6]
COc1cccc2c(SCC(=O)N/N=C/c3ccc(O)cc3O)cc(C)nc12	inactive	29.6	62.9	inactive	110	inactive
O=c1/c(=C/c2ccc(CNS(=O)(=O)c3ccccc3)o2)sc2n1CCN=2	inactive	29	63.2	inactive	119	inactive
Cc1cc2[nH]c3c(c[n+](C)c4ccccc34)c2cc1C	inactive	35.5	78.4	inactive	253	inactive
O=C(COc1ccccc1[N+](=O)[O-])Nc1cc(Cl)ccc1C(=O)O	inactive	32.7	75.6	inactive	215	inactive
COc1cc(/C=C(\C#N)c2nc3ccc(C)cc3[nH]2)cc([N+](=O)[O-])c1O	inactive	25.3	61.6	inactive	151	inactive
C=CCN1C(=O)/C(=C/C=C2/N(CC)c3ccc(S(=O)(=O)N(C)C)cc3N2CC)SC1=S	inactive	56.2	88.4	inactive	215	inactive
CCCCCN1CC(O)=C(c2ccccc2)C1=N	inactive	82.3	158	inactive	179	inactive
O=C(O)c1cccnc1Oc1ccc2c(c1)OCO2	inactive	76.8	92	inactive	55.2	inactive
O=C(O)C1CCCN1C(=O)OCc1ccccc1 (stereo not given)	inactive	108	188	inactive	235	inactive
c1ccc2[nH]c3cc4ncnc4cc3nc2c1	inactive	31.7	70.1	inactive	189	inactive
COC(=O)c1cccc(NC(=O)c2nn(C)c(=O)c3ccccc23)c1	inactive	42.8	155	inactive	179	inactive
Cn1ncc(C(N)=O)c1NC(=S)NC(=O)c1ccc(Br)o1	inactive	36.5	76.4	inactive	170	inactive
CCCc1cc(NCc2ccccn2)n2c(nc3ccccc32)c1C#N	inactive	30.1	68.2	inactive	167	inactive
Cc1ccccc1OCCn1c(C)c(C(=O)O)c2ccccc21	inactive	61.5	205	inactive	64.3	inactive
O=c1c2ccccc2nc2c3ccccc3c(NCc3ccco3)nn12	inactive	80.4	122	inactive	144	inactive
OC(CNCCC1C=Nc2ccccc21)Cn1c2ccc(Cl)cc2c2cc(Cl)ccc21 (stereo not given)	inactive	60.4	67.9	inactive	386	inactive
COc1cccc(C2CC(c3ccccc3)=NN2S(=O)(=O)c2ccc(C)cc2)c1OC (stereo not given)	inactive	93.3	141	inactive	311	inactive
CCCN1C(=O)/C(=C\C=C2\N(CC)c3ccccc3C2(C)C)SC1=S	inactive	104	140	inactive	307	inactive
Cc1cccc(NCc2ccc(O)c3ncccc23)c1C	inactive	39.8	84.4	inactive	259	inactive
O=C(COC(=O)c1ccc2c(c1[N+](=O)[O-])C(=O)c1ccccc1C2=O)NC1CC1	inactive	29.3	72.9	inactive	178	inactive
Cc1cc(-c2n[nH]c(=S)n2/N=C/c2cc([N+](=O)[O-])ccc2Cl)n[nH]1	inactive	40.4	54.8	inactive	105	inactive
COC(=O)c1c(N2C(=O)[C@H]3[C@@H](C2=O)[C@]2(C(=O)Nc4c(C)cc(C)cc42)N2CCC[C@@H]32)sc(C)c1C	inactive	45.1	97.2	inactive	238	inactive
CCc1ccc(Sc2cc(C(=O)O)c3ccccc3n2)cc1	inactive	57.8	86	inactive	31	inactive
O=C(Cn1cnc2cc([N+](=O)[O-])ccc2c1=O)NCc1ccc(Cl)cc1	inactive	34.9	82.3	inactive	192	inactive
Cc1cc(OCCSc2nc3ccccc3n2CC(=O)O)ccc1Cl	inactive	58.4	85.5	inactive	29.6	inactive
Cc1nnc2ccc(-c3ccc(NC(=O)c4ccco4)cc3)nn12	inactive	69.8	109	inactive	215	inactive
O=C(O)CSc1nc2ccccc2n1CCOc1ccccc1F	inactive	58.4	90.3	inactive	37.2	inactive
CC(C)CCNC(=O)CN(CCN1CCOCC1)C(=O)Cn1nnc(-c2ccc(F)cc2)n1	inactive	97.1	162	inactive	188	inactive
C/C(=N\Nc1cc(C)nc(-c2ccccc2)n1)c1cccc([N+](=O)[O-])c1	inactive	33.6	77.8	inactive	193	inactive
COc1ccc(-c2noc(CCC(=O)N3CCN(c4cc(C)ccc4C)CC3)n2)cc1	inactive	25.4	76	inactive	195	inactive
